Each structure is given as a SMILES string. Inconclusive results are not listed. The source made the active and inactive calls. Calls come from the whole dose curve.
% is set by controls: 0 for no effect and ±100 for the full control effect; potency is the fitted concentration of half-maximal effect.

Acetylcholinesterase (Homo sapiens), sequence (P22303 whole entry, looked up): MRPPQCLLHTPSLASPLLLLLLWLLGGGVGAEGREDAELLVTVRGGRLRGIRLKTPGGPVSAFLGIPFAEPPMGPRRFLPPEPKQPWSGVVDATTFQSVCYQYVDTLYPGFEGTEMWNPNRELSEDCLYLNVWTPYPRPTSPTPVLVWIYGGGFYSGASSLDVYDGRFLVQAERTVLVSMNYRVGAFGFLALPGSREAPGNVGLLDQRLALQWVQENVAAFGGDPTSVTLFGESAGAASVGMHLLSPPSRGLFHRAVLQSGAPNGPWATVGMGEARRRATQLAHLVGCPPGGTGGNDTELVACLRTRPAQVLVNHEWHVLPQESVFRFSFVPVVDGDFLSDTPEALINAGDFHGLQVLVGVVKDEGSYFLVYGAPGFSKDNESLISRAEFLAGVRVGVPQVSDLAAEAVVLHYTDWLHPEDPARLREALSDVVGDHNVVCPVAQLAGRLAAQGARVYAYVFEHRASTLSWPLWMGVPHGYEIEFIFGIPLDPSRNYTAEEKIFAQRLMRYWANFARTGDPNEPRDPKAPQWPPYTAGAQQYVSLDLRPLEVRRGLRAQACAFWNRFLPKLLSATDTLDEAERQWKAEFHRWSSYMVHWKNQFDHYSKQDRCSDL

This assay concerns the target Acetylcholinesterase (Homo sapiens) (UniProt P22303). Description: Acetylcholinesterase (AChE) small molecule antagonists: fluorescence cell-based qHTS assay (AID 1347398). Note: nearly all actives have a fitted effect of over 50% in size. The following applies: SH-SY5Y cells; Potency: AChE activity; outcome: AChE activity; series mostly up to 115 µM; activity change, negative = inhibition: at the top concentration. A digest of the protocol:
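Thiocholine generated from acetylthiocholine by SH-SY5Y cell AChE is detected with Thiolite Green (Ex/Em 490/520 nm) after 40 min at room temperature, following 30 min compound pretreatment at 37 C.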
Background: qHTS replaces the single test concentration by a dilution series.
Take `CN(N=O)C(=O)N[C@@H]1[C@@H](O)[C@H](O)[C@@H](CO)O[C@@H]1O`: the Potency entry was “inactive”.

For the compound `O=C1CCCCC1C1CCCCC1` (stereo not given), the “activity change, negative = inhibition” value was 1.39% (inactive).

Take `CCOC(=O)COc1ccc2c(C)c(CCN(CC)CC)c(=O)oc2c1Cl`: the Potency is 6.92 µM (active).

For the compound `C=C(C)C(N)=O`, the Potency entry is “inactive”.

In the case of `NC(=O)C1(N2CCCCC2)CCN(CCCC(=O)c2ccc(F)cc2)CC1`, the “activity change, negative = inhibition” value is -4.34% [at 53.7 µM] (inactive).

In the case of `CCCC(=O)OCOC(=O)C1=C(C)NC(C)=C(C(=O)OC)C1c1cccc(Cl)c1Cl` (stereo not given), the “activity change, negative = inhibition” value was -3.2% [at 53.7 µM] (inactive).

Consider `O=C(Nc1ccccc1SSc1ccccc1NC(=O)c1ccccc1)c1ccccc1`, for which the Potency result is “inactive”.

Turning to `CCc1nc(N)nc(N)c1-c1ccc(Cl)cc1`, the Potency result is “inactive”.

On to `CCN(Cc1ccccc1)c1ccccc1`, for which the “activity change, negative = inhibition” value is -1.77% (inactive).

Regarding `CCOC(=O)C1=C[C@]2(CC)CCCN3CCc4c(n1c1ccccc41)[C@@H]32`, the “activity change, negative = inhibition” value was -11.9% [at 53.7 µM] (inactive).

Turning to `COC(=O)[C@H]1[C@H]2C[C@@H]3c4[nH]c5cc(OC)ccc5c4CCN3C[C@H]2C[C@@H](OC(=O)/C=C/c2ccc(O)c(OC)c2)[C@@H]1OC`, the “activity change, negative = inhibition” value was 1.11% [at 53.7 µM] (inactive).

Take `CC(C)OC(=O)CCC(=O)OC(C)C`: the “activity change, negative = inhibition” value was 5.09% (inactive).

For the compound `CCC(=O)CC(C)CC` (stereo not given), the activity change, negative = inhibition was 1.06% [at 0.439 µM] (inactive).

As for `CN(C)C(=O)Nc1ccc(Cl)c(Cl)c1`, the Potency result is “inactive”.

Take `COc1ccc(NC(=O)CC(C)=O)cc1`: the “activity change, negative = inhibition” value was 1.64% (inactive).

For `CC(C)(C)C(=O)CC(=O)C(C)(C)C`, the “activity change, negative = inhibition” value was 1.41% (inactive).

`N[C@@H](Cc1cc(I)c(Oc2cc(I)c(O)c(I)c2)c(I)c1)C(=O)O`: the Potency result is “inactive”.

Regarding `OC/C(Br)=C(\Br)CO`, the “activity change, negative = inhibition” value is -0.6% (inactive).

As to `CCCCN(CCCC)C(=S)SSC(=S)N(CCCC)CCCC`, the “activity change, negative = inhibition” value was -19% (inactive).

With `FC(F)(F)c1ccccc1-n1ccnc1`, the “activity change, negative = inhibition” value is 1.32% [at 53.7 µM] (inactive).
